This note sets out measurements from PubChem BioAssay (EPA / NIEHS).

Common to all, as to conditions: mRNA level, 48 h; actives raise or lower the signal
Read-out in assay [1]: Interleukin 6 Receptor (IL6R), IL6R (gene 3570)
In words: LTEA_HepaRG_IL6R: Life Technologies and Expression Analysis (LTEA) Assay for Interleukin 6 Receptor (IL6R) using HepaRG (AID 2283510).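 As to AC50: differentiated human HepaRG liver cells in serum-free induction medium; TaqMan qRT-PCR signal normalized to ACTB GAPDH and POLR2A housekeeping genes.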 The essentials:
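Cells were thawed, plated and cultured 48 h, then medium was changed to serum-free induction medium. Chemicals were added in duplicate (100 uM top, half-log steps, 0.5% DMSO) for 48 h. Lysates were analyzed by qRT-PCR for IL6R expression.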

Read-out in assay [2]: Potassium channel subfamily K member 1 (KCNK1), KCNK1 (gene 3775)
In words: LTEA_HepaRG_KCNK1: Life Technologies and Expression Analysis (LTEA) Assay for Potassium channel subfamily K member 1 (KCNK1) using HepaRG (AID 2283511). The essentials: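 Human HepaRG cultures receive test chemicals for 48 h in 0.5% DMSO, top concentration 100 uM with half-log dilutions. Induction or suppression of KCNK1 mRNA relative to DMSO is derived by bidirectional fitting of qRT-PCR data.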

Read-out in assay [3]: Keratin 19 (KRT19), KRT19 (gene 3880)
In words: LTEA_HepaRG_KRT19: Life Technologies and Expression Analysis (LTEA) Assay for Keratin 19 (KRT19) using HepaRG (AID 2283512). The essentials:
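KRT19 transcript measured by TaqMan qRT-PCR, referenced to three housekeeping genes, after HepaRG cells received test chemicals for 48 h. Eight half-log concentrations, top 100 uM, 0.5% DMSO vehicle; increases and decreases both fitted.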

Read-out in assay [4]: JUN Transcription Factor, JUN (gene 3725)
As to the kind of experiment: LTEA_HepaRG_JUN: Life Technologies and Expression Analysis (LTEA) Assay for JUN Transcription Factor using HepaRG (AID 2283513). The gist of the method:
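Read-out is JUN transcript level by TaqMan qRT-PCR, normalized to ACTB, GAPDH and POLR2A, after 48 h chemical treatment of HepaRG cells. Concentration-response spanned eight half-log points up to 100 uM in 0.5% DMSO.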

Read-out in assay [5]: Lipase C (LIPC), LIPC (gene 3990)
As to the kind of experiment: LTEA_HepaRG_LIPC: Life Technologies and Expression Analysis (LTEA) Assay for Lipase C (LIPC) using HepaRG (AID 2283514). The gist of the method: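 In this multiplexed gene-expression screen, human HepaRG cultures received test chemicals for 48 h across eight concentrations with 100 uM highest, in duplicate. Values reflect LIPC mRNA induction or suppression versus DMSO vehicle, from normalized qRT-PCR.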

Read-out in assay [6]: Lipoprotein lipase (LPL), LPL (gene 4023)
In words: LTEA_HepaRG_LPL: Life Technologies and Expression Analysis (LTEA) Assay for Lipoprotein lipase (LPL) using HepaRG (AID 2283515). The essentials: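 Concentration-response testing used half-log steps from 100 uM in 0.5% DMSO on human HepaRG cells, 48 h, duplicate wells. Phenobarbital 1 mM served as induction control; LPL mRNA was normalized to ACTB, GAPDH, POLR2A.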

Read-out in assay [7]: MicroRNA 122 (MIR122), gene 406906
In words: LTEA_HepaRG_MIR122: Life Technologies and Expression Analysis (LTEA) Assay for MicroRNA 122 (MIR122) using HepaRG (AID 2283516). Also: the transcript read is the microRNA miR-122. The gist of the method: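 Human liver HepaRG cultures receive test chemicals for 48 h at eight half-log concentrations from 100 uM. Expression is quantified by qRT-PCR with ACTB/GAPDH/POLR2A normalization and fitted bidirectionally against 0.5% DMSO.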

Read-out in assay [8]: matrix metalloproteinase-10 (MMP10), MMP10 (gene 4319)
In words: LTEA_HepaRG_MMP10: Life Technologies and Expression Analysis (LTEA) Assay for matrix metalloproteinase-10 (MMP10) using HepaRG (AID 2283517). The essentials: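 In differentiated HepaRG cultures kept in 0.5% DMSO, test chemicals act for 48 h over an eight-point range with a top dose of 100 uM. Expression is then quantified by TaqMan RT-PCR against ACTB, GAPDH and POLR2A.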

Read-out in another assay: MYC, MYC (gene 4609)
In words: LTEA_HepaRG_MYC: Life Technologies and Expression Analysis (LTEA) Assay for MYC using HepaRG (AID 2283518). The gist of the method:
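MYC transcript changes, up or down relative to 0.5% DMSO, from TaqMan qRT-PCR normalized to three housekeeping genes. Human HepaRG cultures received chemicals for 48 h at eight half-log concentrations up to 100 uM, in duplicate.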

Read-out in assay [9]: matrix metalloproteinase-3 (MMP3), MMP3 (gene 4314)
As to the kind of experiment: LTEA_HepaRG_MMP3: Life Technologies and Expression Analysis (LTEA) Assay for matrix metalloproteinase-3 (MMP3) using HepaRG (AID 2283519). The essentials:
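Human liver HepaRG cultures received chemicals (top concentration 100 uM, 0.5% DMSO) for 48 h in duplicate. MMP3 mRNA induction or loss was then assessed via TaqMan qRT-PCR with housekeeping-gene normalisation.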

SMILES strings stand for the structures. Active and inactive are the calls of the source. The calls were made as follows: active = hit-call score of the fitted dose curve at least 0.9, where 1 is the maximum; inactive = score below 0.9.

What is called AC50 is the midpoint of the concentration-response curve, whichever way the signal moves. Regarding `CCc1nc(N)nc(N)c1-c1ccc(Cl)cc1`, the AC50 was 26.7 µM (active) in assay [1]; 75.5 µM (active) in [3]; 68.6 µM (active) in assay [5]; 75.1 µM (active) in assay [6]; 33.2 µM (active) in [7]; 78.7 µM (active) in the assay with MYC, MYC (gene 4609). Besides, the result in assay [2], in assay [4], in assay [8] and in assay [9] was inactive.
Consider `CCCCCCCCCCCCCCCCO`, for which, in [1], the half-maximal activity concentration (AC50) was 50 µM (active). Also, the compound was classed as inactive in assay [2], in assay [3], in assay [4], in assay [5], in [6] and in assay [7]. Further, the outcome in assay [8] is “inactive”; with MYC, MYC (gene 4609), “inactive”; in [9] it was “inactive”.
For `O=[Si]=O`, the compound was classed as inactive in assay [1], in assay [2], in [3], in assay [4], in assay [5] and in assay [6]. For the same compound, the outcome was “inactive” in [7]; “inactive” in assay [8]; “inactive” with MYC, MYC (gene 4609); “inactive” in [9].
Consider `C/C=C/c1ccc(OC)cc1`, for which the call in [1], in [2], in assay [3], in assay [4], in [5] and in assay [6] was inactive. Also, the outcome in assay [7] was “inactive”; in assay [8], “inactive”; with MYC, MYC (gene 4609), “inactive”; in assay [9], “inactive”.
For the compound `COc1ccc(C(=O)Nc2nc3ccccc3c(NCc3ccccc3)c2C#N)cc1`, the AC50 was 4.44 µM (active) in assay [1]; 12.9 µM (active) in assay [3]; 15.7 µM (active) in assay [5]; 4.35 µM (active) in [6]; 14.7 µM (active) in [7]; 14.6 µM (active) with MYC, MYC (gene 4609). The AC50 in [9] was 9.92 µM (active). The compound was classed as inactive in [2], in [4] and in [8].
As for `OCC(O)CO`, the compound was classed as inactive in assay [1], in assay [2], in [3], in assay [4], in assay [5] and in assay [6]. Moreover, the outcome in assay [7] is “inactive”; in [8], “inactive”; in the assay with MYC, MYC (gene 4609), “inactive”; in [9], “inactive”.
For `COc1ccc(OC(F)(F)F)cc1CN[C@H]1CCCN[C@H]1c1ccccc1`, the result in assay [1], in assay [3], in assay [5] and in assay [7] was inactive. Further, the AC50 in [2] was 79.1 µM (active); in assay [4], 78.9 µM (active); in assay [6] it was 82.9 µM (active); in [8] it was 75.8 µM (active); with MYC, MYC (gene 4609), 7.25 µM (active); in assay [9], 80.2 µM (active).
As to `CCCCC(CC)COP(=O)(OCC(CC)CCCC)OCC(CC)CCCC` (stereo not given), the outcome in assay [1], in [2], in assay [3], in assay [4], in assay [5] and in [6] was inactive. The outcome in [7] was “inactive”; in assay [8], “inactive”; with MYC, MYC (gene 4609) it was “inactive”; in assay [9] it was “inactive”.
In the case of `CC(=O)S[C@H](C(=O)N[C@H]1Cc2ccccc2[C@H]2CCC[C@@H](C(=O)O)N2C1=O)C(C)C`, the compound was called inactive in assay [1], in assay [2], in [3], in assay [4], in assay [5] and in assay [6]. Besides, the outcome is “inactive” in [7]; “inactive” in assay [8]; “inactive” with MYC, MYC (gene 4609); “inactive” in assay [9].
In the case of `CCCCC(CC)CO` (stereo not given), the compound was classed as inactive in [1], in assay [2], in [3], in assay [4], in assay [5] and in [6]. In addition, the outcome in [7] was “inactive”; in assay [8], “inactive”; in the assay with MYC, MYC (gene 4609), “inactive”; in [9] it was “inactive”.
With `Oc1ccc(O)cc1`, the outcome in assay [1], in [2], in [3], in [4], in [5] and in [6] was inactive. The outcome in assay [7] was “inactive”; in [8] it was “inactive”; in the assay with MYC, MYC (gene 4609), “inactive”; in assay [9] it was “inactive”.
In the case of `COC(=O)[C@H]1[C@H]2C[C@@H]3c4[nH]c5cc(OC)ccc5c4CCN3C[C@H]2C[C@@H](OC(=O)c2cc(OC)c(OC)c(OC)c2)[C@@H]1OC`, the AC50 was 42.2 µM (active) in assay [1]; 8.38 µM (active) in [4]; 49.4 µM (active) in assay [5]; 55 µM (active) in [7]; 25.3 µM (active) in assay [8]; 29.1 µM (active) with MYC, MYC (gene 4609). Further, the compound was classed as inactive in assay [2], in assay [3], in [6] and in [9].
Regarding `O=C1O[C@H]([C@H](O)CO)C(O)=C1O`, the result in assay [1], in [2], in assay [3], in assay [4], in [5] and in [6] was inactive. Further, the outcome in assay [7] is “inactive”; in [8], “inactive”; with MYC, MYC (gene 4609), “inactive”; in assay [9], “inactive”.
On to `CN(C)CCCN1c2ccccc2Sc2ccc(Cl)cc21`, for which the AC50 is 44.7 µM (active) in assay [1]; 82.9 µM (active) in [3]; 94 µM (active) in assay [4]; 85.7 µM (active) in [7]; 85.1 µM (active) in [8]; 87.5 µM (active) with MYC, MYC (gene 4609). Besides, the result in [2], in [5], in assay [6] and in [9] was inactive.
For the compound `CCC(C)N(C)C(=O)c1cc2ccccc2c(-c2ccccc2Cl)n1` (stereo not given), the compound was called inactive in [1], in assay [2], in [3], in assay [4], in assay [5] and in assay [6]. Besides, the compound was called inactive in assay [7], in [8] and in assay [9]. Besides, the AC50 with MYC, MYC (gene 4609) was 31.8 µM (active).
Take `CCCC(=O)O`: the result in assay [1], in assay [2], in [3], in assay [4], in assay [5] and in assay [6] was inactive. The outcome in [7] was “inactive”; in [8], “inactive”; with MYC, MYC (gene 4609), “inactive”; in assay [9] it was “inactive”.
Take `CN(C)CCCN(C)CCCN(C)C`: the compound was classed as inactive in assay [1], in assay [2], in [3], in [4], in [5] and in assay [6]. Also, the outcome in [7] was “inactive”; in [8], “inactive”; in the assay with MYC, MYC (gene 4609), “inactive”; in assay [9], “inactive”.
For the compound `O=C1c2c(O)cccc2Cc2cccc(O)c21`, the compound was classed as inactive in assay [1], in assay [2], in [3], in assay [4], in assay [5] and in assay [6]. The outcome in assay [7] was “inactive”; in assay [8], “inactive”; with MYC, MYC (gene 4609), “inactive”; in assay [9] it was “inactive”.
On to `O=C1NC(=O)C(c2ccccc2)(c2ccccc2)N1`, for which the outcome in [1], in assay [2], in [3], in assay [4], in assay [5] and in assay [6] was inactive. The outcome in assay [7] is “inactive”; in assay [8] it was “inactive”; with MYC, MYC (gene 4609), “inactive”; in assay [9], “inactive”.
In the case of `CCCCCCCCCC[N+](C)(C)[O-]`, the compound was called inactive in assay [1], in [2], in assay [3], in assay [4], in assay [5] and in [6]. Besides, the outcome in assay [7] was “inactive”; in assay [8], “inactive”; with MYC, MYC (gene 4609), “inactive”; in assay [9], “inactive”.
Regarding `O=C(O)CN(CC(=O)O)CC(=O)O`, the compound was called inactive in [1], in assay [2], in [3], in assay [4], in [5] and in assay [6]. Also, the outcome in [7] is “inactive”; in [8], “inactive”; in the assay with MYC, MYC (gene 4609), “inactive”; in assay [9], “inactive”.
